The supplement of paper PMC11732987, “Enantioselective OTUD7B fragment discovery through chemoproteomics screening and high-throughput optimisation” (Communications Chemistry, 2025)

Columns and labels:
Assay in all cases: log2 ratio of Biotin-Ahx-Ub-VS probe labelling (fragment/DMSO); higher = less target engagement (more negative = stronger competition), active = hit call of the paper (q ≤ 0.05, log2 ratio ≤ -1)
Details in all cases: compound concentration: 200 uM; treatment time: 3 h
[1] = target: USP9X (UniProt Q93008)
How it was run: (§1)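 HEK293T lysate (495 µg per sample, in Tris/CHAPS/IGEPAL buffer with protease inhibitors) was exposed in triplicate for 3 h to fragment at 200 µM or to vehicle, then to Biotin-Ahx-Ub-VS at 0.5 µM final for 1 h. Labelled DUBs were enriched on NeutrAvidin, digested with LysC and trypsin, and analysed by diaPASEF LC-MS/MS. Spectronaut label-free quantities were normalised to the global median, and values are average log2 ratios of fragment over vehicle from an unpaired t-test. Only proteins with ≥2 unique peptides were used.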

[2] = target: UniProt O00487
How it was run: as §1

[3] = target: UniProt O00507
How it was run: as §1

[4] = target: UniProt P51784
How it was run: as §1

[5] = target: T1, UniProt Q5T2D3
T1 sequence (whole entry): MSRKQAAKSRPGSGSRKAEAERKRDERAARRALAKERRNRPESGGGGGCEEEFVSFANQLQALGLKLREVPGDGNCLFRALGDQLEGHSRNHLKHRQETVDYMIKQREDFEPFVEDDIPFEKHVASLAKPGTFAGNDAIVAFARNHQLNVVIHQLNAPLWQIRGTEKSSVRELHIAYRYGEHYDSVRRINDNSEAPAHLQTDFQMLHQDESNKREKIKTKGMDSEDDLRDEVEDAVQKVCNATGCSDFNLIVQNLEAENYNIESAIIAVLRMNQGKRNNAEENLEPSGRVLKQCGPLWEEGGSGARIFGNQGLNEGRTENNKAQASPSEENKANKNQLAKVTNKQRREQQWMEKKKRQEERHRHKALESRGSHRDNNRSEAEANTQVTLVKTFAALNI
How it was run: as §1

[6] = target: T2, UniProt Q8TE49
T2 sequence (whole entry): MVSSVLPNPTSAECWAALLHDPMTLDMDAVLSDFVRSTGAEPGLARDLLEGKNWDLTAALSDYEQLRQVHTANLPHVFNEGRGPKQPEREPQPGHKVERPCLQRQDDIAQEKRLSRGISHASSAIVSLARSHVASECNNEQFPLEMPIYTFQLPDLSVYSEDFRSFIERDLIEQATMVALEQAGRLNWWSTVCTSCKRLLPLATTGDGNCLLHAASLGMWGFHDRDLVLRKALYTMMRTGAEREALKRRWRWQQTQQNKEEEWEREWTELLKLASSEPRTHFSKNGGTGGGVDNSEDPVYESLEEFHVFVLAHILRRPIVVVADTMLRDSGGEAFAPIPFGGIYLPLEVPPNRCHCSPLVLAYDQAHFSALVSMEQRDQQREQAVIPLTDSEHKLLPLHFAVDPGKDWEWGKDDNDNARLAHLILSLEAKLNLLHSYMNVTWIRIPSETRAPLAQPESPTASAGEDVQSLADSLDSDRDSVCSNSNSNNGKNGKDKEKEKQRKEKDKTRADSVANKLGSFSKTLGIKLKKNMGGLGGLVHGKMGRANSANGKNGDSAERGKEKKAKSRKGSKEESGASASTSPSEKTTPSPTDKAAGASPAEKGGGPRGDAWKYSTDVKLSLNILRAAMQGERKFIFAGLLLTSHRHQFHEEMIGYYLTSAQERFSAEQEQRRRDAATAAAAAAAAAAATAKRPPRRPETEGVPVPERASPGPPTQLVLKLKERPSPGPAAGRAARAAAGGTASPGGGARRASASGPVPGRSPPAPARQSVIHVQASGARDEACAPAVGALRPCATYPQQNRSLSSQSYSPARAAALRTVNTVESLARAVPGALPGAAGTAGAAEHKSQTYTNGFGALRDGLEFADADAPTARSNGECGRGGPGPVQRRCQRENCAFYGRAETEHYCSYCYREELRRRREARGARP
How it was run: as §1

[7] = target: T3, UniProt Q9P2H5
T3 sequence (whole entry): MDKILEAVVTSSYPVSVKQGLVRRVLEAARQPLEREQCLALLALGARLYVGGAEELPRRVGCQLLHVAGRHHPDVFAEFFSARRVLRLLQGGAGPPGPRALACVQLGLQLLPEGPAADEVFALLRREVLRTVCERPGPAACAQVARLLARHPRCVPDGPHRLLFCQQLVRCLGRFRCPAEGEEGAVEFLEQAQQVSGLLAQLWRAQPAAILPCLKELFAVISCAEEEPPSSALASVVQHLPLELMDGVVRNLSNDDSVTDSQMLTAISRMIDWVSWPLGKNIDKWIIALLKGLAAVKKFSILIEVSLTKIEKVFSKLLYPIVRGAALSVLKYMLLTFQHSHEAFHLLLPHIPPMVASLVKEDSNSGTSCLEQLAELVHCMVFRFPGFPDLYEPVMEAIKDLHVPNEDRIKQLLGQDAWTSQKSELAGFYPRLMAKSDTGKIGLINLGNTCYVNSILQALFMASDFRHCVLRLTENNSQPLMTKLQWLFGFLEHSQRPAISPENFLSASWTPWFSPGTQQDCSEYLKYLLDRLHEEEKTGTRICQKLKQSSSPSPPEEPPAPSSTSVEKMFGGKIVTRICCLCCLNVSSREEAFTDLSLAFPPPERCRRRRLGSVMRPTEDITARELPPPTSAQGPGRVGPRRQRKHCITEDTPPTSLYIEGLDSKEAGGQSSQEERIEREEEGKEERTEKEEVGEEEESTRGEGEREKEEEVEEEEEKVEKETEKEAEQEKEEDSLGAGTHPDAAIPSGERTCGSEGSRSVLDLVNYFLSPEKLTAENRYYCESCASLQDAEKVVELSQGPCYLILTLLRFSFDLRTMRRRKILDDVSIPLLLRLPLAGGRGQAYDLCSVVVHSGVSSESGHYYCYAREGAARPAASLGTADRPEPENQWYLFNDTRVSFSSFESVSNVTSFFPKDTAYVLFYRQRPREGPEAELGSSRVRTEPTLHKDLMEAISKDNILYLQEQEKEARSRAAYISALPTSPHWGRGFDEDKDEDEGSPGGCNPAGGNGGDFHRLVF
How it was run: as §1

[8] = target: T4, UniProt Q9UGI0
T4 sequence (whole entry): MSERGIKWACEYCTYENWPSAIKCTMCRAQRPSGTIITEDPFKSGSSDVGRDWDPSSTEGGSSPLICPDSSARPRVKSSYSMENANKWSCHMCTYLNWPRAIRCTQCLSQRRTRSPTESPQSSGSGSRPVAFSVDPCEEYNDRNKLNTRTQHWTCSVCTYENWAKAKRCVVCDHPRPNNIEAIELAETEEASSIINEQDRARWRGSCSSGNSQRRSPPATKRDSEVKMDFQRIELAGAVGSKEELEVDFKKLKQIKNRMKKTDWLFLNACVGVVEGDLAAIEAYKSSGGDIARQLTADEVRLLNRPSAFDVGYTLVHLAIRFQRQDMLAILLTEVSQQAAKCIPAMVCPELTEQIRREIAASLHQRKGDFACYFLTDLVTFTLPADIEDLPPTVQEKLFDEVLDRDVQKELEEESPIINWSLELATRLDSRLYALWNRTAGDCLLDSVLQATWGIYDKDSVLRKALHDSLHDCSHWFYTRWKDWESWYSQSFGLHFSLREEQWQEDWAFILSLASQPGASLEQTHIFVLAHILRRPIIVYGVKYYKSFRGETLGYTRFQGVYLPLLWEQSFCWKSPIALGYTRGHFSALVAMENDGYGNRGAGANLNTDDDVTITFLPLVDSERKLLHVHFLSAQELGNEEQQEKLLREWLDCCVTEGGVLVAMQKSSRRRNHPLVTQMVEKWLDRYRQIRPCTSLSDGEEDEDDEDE
How it was run: as §1

[9] = target: T5, YOD1 (UniProt Q5VVQ6)
T5 sequence (whole entry): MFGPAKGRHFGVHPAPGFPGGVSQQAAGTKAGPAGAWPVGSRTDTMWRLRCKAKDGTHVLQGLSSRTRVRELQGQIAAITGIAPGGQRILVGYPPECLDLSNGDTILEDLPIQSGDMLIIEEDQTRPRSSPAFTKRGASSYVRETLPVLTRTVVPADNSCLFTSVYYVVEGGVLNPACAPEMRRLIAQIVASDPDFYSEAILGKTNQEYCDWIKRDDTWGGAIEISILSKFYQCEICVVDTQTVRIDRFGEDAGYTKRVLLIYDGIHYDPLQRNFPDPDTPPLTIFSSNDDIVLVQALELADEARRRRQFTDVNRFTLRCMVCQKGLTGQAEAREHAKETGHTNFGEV
How it was run: as §1

Measured: log2 ratio of Biotin-Ahx-Ub-VS probe labelling

Chain of UniProt P51784 (P51784 whole entry): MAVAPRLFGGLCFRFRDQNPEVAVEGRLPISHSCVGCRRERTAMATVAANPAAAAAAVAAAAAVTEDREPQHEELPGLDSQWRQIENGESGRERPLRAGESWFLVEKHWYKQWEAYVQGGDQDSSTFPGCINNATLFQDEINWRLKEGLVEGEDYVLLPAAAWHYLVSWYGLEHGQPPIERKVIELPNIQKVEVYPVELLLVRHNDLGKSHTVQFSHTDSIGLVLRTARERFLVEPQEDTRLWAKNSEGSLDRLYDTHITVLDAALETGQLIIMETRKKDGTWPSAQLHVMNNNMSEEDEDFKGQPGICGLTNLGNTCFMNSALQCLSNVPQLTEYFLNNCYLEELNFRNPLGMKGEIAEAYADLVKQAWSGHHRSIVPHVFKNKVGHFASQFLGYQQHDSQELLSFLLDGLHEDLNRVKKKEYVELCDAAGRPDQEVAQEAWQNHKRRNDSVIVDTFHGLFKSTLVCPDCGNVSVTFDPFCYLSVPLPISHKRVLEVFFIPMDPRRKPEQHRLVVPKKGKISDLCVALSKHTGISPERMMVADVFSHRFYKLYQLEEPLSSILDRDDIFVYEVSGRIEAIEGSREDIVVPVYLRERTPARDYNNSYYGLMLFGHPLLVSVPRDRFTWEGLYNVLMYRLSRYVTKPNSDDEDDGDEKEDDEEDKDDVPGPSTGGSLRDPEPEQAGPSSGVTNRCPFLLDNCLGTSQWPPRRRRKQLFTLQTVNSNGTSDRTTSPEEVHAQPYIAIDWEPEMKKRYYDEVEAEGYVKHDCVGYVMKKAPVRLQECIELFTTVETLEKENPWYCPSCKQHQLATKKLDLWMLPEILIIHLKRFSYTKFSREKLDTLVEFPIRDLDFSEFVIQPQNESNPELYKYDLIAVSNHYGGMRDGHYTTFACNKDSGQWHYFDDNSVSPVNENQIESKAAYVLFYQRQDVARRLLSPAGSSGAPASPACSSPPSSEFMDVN
Chain of UniProt O00487 (O00487 whole entry): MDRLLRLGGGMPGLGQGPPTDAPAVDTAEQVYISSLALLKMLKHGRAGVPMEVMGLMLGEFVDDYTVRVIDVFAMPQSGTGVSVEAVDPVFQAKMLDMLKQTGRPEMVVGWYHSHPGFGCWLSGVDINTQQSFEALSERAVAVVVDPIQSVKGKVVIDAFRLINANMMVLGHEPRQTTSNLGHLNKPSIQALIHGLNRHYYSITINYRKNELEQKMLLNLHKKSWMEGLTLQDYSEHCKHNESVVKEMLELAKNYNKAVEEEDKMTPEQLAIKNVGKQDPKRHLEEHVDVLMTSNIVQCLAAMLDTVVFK
Chain of UniProt O00507 (O00507 whole entry): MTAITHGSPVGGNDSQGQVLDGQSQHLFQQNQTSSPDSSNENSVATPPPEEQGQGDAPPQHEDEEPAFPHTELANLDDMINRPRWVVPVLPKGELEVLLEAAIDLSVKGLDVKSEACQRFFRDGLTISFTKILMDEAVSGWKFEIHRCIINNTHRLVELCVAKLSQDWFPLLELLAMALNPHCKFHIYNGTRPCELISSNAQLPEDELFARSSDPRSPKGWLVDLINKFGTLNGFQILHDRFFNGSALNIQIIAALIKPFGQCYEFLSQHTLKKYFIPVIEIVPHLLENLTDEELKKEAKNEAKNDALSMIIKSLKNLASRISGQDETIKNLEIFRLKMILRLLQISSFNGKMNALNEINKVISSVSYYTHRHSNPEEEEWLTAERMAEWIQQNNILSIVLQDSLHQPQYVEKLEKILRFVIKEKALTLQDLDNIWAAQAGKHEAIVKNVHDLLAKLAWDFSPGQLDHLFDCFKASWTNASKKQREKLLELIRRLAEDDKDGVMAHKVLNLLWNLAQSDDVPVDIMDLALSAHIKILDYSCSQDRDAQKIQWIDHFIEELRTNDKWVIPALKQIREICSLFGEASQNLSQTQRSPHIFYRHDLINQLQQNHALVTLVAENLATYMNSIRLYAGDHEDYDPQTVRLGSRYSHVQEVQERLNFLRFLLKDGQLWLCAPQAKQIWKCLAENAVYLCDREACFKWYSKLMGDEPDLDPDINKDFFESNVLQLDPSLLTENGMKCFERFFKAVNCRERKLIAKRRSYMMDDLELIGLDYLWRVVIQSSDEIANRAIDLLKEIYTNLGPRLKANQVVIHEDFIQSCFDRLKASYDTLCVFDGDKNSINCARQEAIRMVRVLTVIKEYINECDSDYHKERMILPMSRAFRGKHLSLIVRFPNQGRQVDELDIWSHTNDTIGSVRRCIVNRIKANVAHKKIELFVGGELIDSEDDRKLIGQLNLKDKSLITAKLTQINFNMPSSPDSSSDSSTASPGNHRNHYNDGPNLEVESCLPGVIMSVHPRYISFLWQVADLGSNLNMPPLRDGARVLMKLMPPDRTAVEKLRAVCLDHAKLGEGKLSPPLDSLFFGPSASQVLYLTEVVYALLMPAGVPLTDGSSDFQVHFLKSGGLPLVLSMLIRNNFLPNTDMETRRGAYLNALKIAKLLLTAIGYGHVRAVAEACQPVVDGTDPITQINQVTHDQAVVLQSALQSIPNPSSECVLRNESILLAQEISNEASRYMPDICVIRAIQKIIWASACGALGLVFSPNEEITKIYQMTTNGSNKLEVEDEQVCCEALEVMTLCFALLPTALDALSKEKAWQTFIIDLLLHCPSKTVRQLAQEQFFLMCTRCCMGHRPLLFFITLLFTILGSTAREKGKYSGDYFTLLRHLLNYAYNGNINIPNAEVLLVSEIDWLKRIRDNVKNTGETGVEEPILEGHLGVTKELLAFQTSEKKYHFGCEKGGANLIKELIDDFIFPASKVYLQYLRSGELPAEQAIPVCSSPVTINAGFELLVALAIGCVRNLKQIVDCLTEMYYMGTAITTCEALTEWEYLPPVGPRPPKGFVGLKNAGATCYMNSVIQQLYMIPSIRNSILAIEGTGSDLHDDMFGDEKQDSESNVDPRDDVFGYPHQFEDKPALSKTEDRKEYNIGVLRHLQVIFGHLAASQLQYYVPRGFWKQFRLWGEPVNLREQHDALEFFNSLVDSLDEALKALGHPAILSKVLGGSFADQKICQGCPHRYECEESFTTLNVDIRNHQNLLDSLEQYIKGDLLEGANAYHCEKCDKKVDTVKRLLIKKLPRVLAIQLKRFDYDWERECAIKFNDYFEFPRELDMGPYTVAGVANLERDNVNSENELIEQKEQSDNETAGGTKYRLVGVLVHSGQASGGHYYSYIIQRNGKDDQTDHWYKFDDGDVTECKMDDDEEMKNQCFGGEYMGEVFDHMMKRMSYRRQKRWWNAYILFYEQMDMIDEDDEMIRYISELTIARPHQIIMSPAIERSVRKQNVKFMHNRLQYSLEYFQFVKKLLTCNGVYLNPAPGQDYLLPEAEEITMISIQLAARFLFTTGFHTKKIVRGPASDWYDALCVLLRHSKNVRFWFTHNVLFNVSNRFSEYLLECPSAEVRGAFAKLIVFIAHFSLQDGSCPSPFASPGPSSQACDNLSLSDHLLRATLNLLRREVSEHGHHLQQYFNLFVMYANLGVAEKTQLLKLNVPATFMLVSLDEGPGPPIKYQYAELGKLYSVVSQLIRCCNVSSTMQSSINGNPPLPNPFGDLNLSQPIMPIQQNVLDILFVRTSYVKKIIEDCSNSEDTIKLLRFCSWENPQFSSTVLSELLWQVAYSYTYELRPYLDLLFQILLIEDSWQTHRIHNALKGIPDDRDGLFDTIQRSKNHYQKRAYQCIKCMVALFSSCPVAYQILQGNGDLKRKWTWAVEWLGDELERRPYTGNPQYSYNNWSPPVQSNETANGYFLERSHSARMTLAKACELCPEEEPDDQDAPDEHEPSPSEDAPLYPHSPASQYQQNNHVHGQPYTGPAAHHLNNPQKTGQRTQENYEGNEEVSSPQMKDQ

Cl.O=C(CCl)N1CCN(Cc2ccccc2)CC1
inactive: [1] -0.369 | [2] -0.299 | [3] -0.496 | [4] 0.0203 | [5] -0.213 | [6] -0.391 | [7] 0.0502 | [8] -0.536 | [9] -0.381
